From PubChem BioAssay AID493169 (National Center for Advancing Translational Sciences (NCATS), 2011)
Records with an inconclusive call do not appear. Where a call stands in place of a potency, no number is given. The source made the active and inactive calls. Calls follow the shape of the dose curve; as a rule, active = well fitted inhibition curve with a large enough effect; inconclusive = small, poorly fitted or top-dose-only effect; inactive = flat fitted curve, though single readings scatter.
Potency is read from the fitted curve at half-maximal effect.

Test: CHOP2 Reporter Counterscreen Assay for Inhibitors of Ubiquitin-specific Protease USP2a;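 also: activated enterokinase alone at 50 pM in a cell-free format rather than USP2a or CHOP2; nearly all actives have a fitted effect of over 55% in size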
Conditions: purified enterokinase, fluorogenic substrate, 485/531 nm; series mostly up to 38.3 µM
In short: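 Cell-free counterscreen with pre-activated enterokinase alone (50 pM final) in 20mM Tris-HCl pH 8.0, 2mM CaCl2, 2mM beta-mercaptoethanol, 0.05% CHAPS; compound preincubation 30 min RT, reporter substrate 25nM final, fluorescence read after 10 min (Ex 485/Em 531).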
For CCCCCCCCCCOC(=O)Cn1c(COc2ccc(Cl)cc2)[n+](C)c2ccccc21, the Potency was 8.91 µM (active). In the case of O=C(CSc1nc2ccccc2c(=O)n1CC1CCCO1)NCc1ccccc1 (stereo not drawn), the Potency is reported as “inactive”. For Cn1nc(CC(=O)NCc2ccc(F)cc2)c2ccccc2c1=O, the Potency was “inactive”. In the case of CC(CN1CCCCC1)OC(=O)c1ccc(Cl)cc1 (stereo not drawn), the Potency is reported as “inactive”. For Cc1noc(C)c1NC(=O)Nc1ccc2c(c1)C(=O)N([C@H](C)CO)C[C@H](C)[C@@H](CN(C)S(=O)(=O)c1ccccc1)O2, the Potency was “inactive”. For Cc1c(C(=O)Nc2ccc3c4c(cccc24)CC3)cccc1[N+](=O)[O-], the Potency was “inactive”. In the case of CC1=CC(C)(C)N(C(=O)c2ccccc2)c2ccccc21, the Potency is reported as “inactive”. In the case of O=C(COC(=O)/C=C/c1ccc(Cl)cc1)NC1CC1, the Potency is reported as “inactive”. For CCCCCCCCCCC[N+](C)(C)CC/C=C1/c2ccccc2Sc2ccc(Cl)cc21, the Potency was 11.2 µM (active). For Cc1cccc(NC(=S)NCc2ccc3c(c2)cc(C)n3C)c1C, the Potency was “inactive”. For Cc1ccc(NC(=O)c2cc3c(=O)oc4ccccc4c3s2)nc1, the Potency was “inactive”. With Cc1cc(NC(=O)c2cccc(S(=O)(=O)N(C)C)c2)n(-c2ccccn2)n1 the Potency was “inactive”. In the case of O=C(O)c1cccc(-n2cccc2/C=C2/NC(=O)N(c3ccc(Cl)cc3)C2=O)c1, the Potency is reported as 2 µM (active). For O=C(c1cccc(F)c1)N1CCN(S(=O)(=O)c2ccccc2)CC1, the Potency was “inactive”. In the case of CCn1nnnc1SCC(=O)Nc1cccc(C)n1, the Potency is reported as “inactive”. In the case of Cc1c(O)c(CN2CCCC2)cc2c3c(c(=O)oc12)CCC3, the Potency is reported as “inactive”. For O=C(Nc1nnc(SCC(=O)N2CCCC2)s1)C1CC(=O)N(c2ccc(F)cc2)C1 (stereo not drawn), the Potency was 10 µM (active). For COc1ccc(-c2nc(Cn3c(SCc4ccc(F)cc4)nc4ccncc43)c(C)o2)cc1OC, the Potency was “inactive”. In the case of CC(C)(C)C1CCc2nc(NC(=O)Cc3cn4ccsc4n3)sc2C1 (stereo not drawn), the Potency is reported as “inactive”. For CCCOc1ccc(-c2nc(C#N)c(N3CCN(CC)CC3)o2)cc1, the Potency was “inactive”. For O=C(NCc1ccccc1)C1CCC1, the Potency was “inactive”. In the case of Cc1cccc2c1N(CCCOc1ccc(C(C)(C)C)cc1)C(=O)C2=O, the Potency is reported as “inactive”. For CCOc1ccccc1C(=O)NC1CC2CCCC(C1)N2C1CC1 (stereo not drawn), the Potency was “inactive”.
